Screens: PubChem BioAssay, National Center for Advancing Translational Sciences (NCATS)
The sample as a whole holds a higher share of hits than the screen did.
Giardia killer – Giardia lamblia killing; Giardia lamblia trophozoite viability; activity change, % at 7.66 µM, hits read low; actives 0.15% (n = 340,000); in the data active = activity change below about -80%; inconclusive = between about -30% and that limit;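 note: parasites exposed to compound for two days anaerobically before the ATP read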
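Anaerobic 48 hrs incubation at 37 deg C of 100 trophozoites/well with test compounds; ATPLite 1-Step luminescence, 15-30 min RT, reports cellular ATP as viability.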
Integrin act MD – activators of alpha7 integrin expression for muscular dystrophy; alpha7betagal myoblasts, beta-gal FDG fluorescence, 48 h; Potency, µM (series often up to 38.3 µM), usual class: activators; actives 0.064% (n = 350,000); note: nearly all actives have a fitted effect of over 60% in size
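alpha7betagal+/- myoblasts (passage 13, 250/well) treated 48 h at 37C with compounds at 1:260 dilution of DMSO stock. Lysed, then beta-galactosidase activity read as FDG fluorescence (ex 480/em 540) after 30 min, with pre-read for autofluorescence.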
Gal4-VP16 FLuc – inhibits Gal4-VP16 luciferase reporter, ROR gamma counter-screen; Potency, µM (top dose mostly 53.6 µM), most hits filed as inhibitors; Drosophila S2 Gal4-VP16 UAS-luciferase, luminescence, 20 h; actives 3.5% (n = 310,000);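 note: Gal4-VP16 expression switched on by copper sulfate through the metallothionein promoter; nearly all actives have a fitted effect of over 50% in size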
RORgamma inh – blocks mouse ROR gamma transcriptional activity. P51450. Drosophila S2 Gal4-RORgamma UAS-luciferase reporter, 20 h. Potency, µM (top dose mostly 53.6 µM), actives largely listed as inhibitors. actives 5.4% (n = 310,000); note: nearly all actives have a fitted effect of over 60% in size
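Compounds are pin-transferred onto Drosophila Schneider cells expressing a copper-inducible Gal4–ROR gamma transactivation domain fusion. After 1 hr, copper sulfate is added to 700 uM final; luciferase is read 20 hr later.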
ERG-DNA inh – inhibitors of human ERG Ets domain-DNA interaction; P11308; AID 624246; fluorescence polarization, His-ERG Ets domain / labelled DNA; Potency, µM (doses to about 76.9 µM), hits mostly inhibitors; actives 0.028% (n = 370,000); active = well fitted inhibition curve with a large enough effect in the polarisation, with a control signal flat; inconclusive = small, poorly fitted or top-dose-only effect, or effect the other way, or a change in a side signal; inactive = no such curve, though single readings can be large or run the other way; the % refers to the polarisation;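 note: polarization taken with two DNA probes labelled with fluorescein and Texas red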
Target sequence (P11308 whole entry, looked up, the tested form may be a part): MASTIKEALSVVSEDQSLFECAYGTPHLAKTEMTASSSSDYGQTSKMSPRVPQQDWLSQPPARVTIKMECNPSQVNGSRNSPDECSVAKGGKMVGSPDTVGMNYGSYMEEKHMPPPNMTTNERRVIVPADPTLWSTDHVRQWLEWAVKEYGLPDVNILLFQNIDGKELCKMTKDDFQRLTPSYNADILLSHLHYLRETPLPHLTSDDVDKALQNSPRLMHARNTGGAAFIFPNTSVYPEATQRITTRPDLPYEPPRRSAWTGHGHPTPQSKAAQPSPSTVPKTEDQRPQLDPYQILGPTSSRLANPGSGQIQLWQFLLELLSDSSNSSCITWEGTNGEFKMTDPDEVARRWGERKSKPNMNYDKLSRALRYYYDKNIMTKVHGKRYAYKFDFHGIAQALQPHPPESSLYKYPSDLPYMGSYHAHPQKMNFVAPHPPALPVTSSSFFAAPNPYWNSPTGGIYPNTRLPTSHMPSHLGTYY
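His-tagged ERG Ets domain (1 uM in the protein solution; 300mM KCl, 50mM Tris-HCl, 1mM EDTA, 1mM DTT, pH 7.5) received compound, then a probe mix of 5 nM fluorescein-DNA and 100nM Texas-615-DNA. Fluorescence polarization was read for both dyes.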
Large screens that a line does not name were inactive. Unless noted, calls come from the whole dose curve; as a rule, active = well fitted curve in the direction sought with a large enough effect; inconclusive = small, poorly fitted or top-dose-only effect, or another doubt; inactive = no such curve, though single readings can be large; an effect the other way counts as inactive or inconclusive.

O=C(Nc1ccncc1)c1ccc2c(c1)C(=O)N(C1CCCCC1)C2=O	Gal4-VP16 FLuc 11.2µM, RORgamma inh inconclusive
CC(C)CC(=O)NC(=S)Nc1ccccn1	Gal4-VP16 FLuc 20µM
N#Cc1c(N(CCO)CCO)nc(N)c2c(N)nc3c(c12)CC(=O)N3CC1CCCO1 (centres undefined)	none
COc1cc(NC(=O)Cn2nc(C(F)(F)F)c(Br)c2C)cc([N+](=O)[O-])c1	Gal4-VP16 FLuc 17.8µM, RORgamma inh inconclusive
COc1ccc(-c2oc3c(OC)c(OC)c(OC)c(O)c3c(=O)c2OC)cc1OC	Gal4-VP16 FLuc inconclusive, RORgamma inh 11µM
Cc1cccc(NC2=NC(=S)N(c3ccc(C(=O)O)cc3)C23CCCCC3)c1	none
N#C/C(=C/c1cccnc1)c1ccccc1	none
Cc1ccc(-c2cc(-c3n[nH]c(=S)n3C)c3ccccc3n2)cc1	RORgamma inh 1.3µM
S=c1[nH]cc(-c2ccccc2)n1-c1ccccc1	Gal4-VP16 FLuc 4µM, RORgamma inh 3.5µM
COc1cc(OC)cc(-n2nnnc2SCC(=O)N2CCCc3ccccc32)c1	none (no result: ERG-DNA inh)
COc1ccc(CN(C)C2c3ccccc3-c3ccccc32)cc1	none
CCO[C@H](c1cc(OC)cc([N+](=O)[O-])c1OC)[C@H](C)/C=C\CC(=O)OC	none (no result: Giardia killer, Integrin act MD, ERG-DNA inh)
O=C(NCC1COCCO1)c1cc(COc2c(F)cccc2F)on1 (centres undefined)	none
CC(C)NC(=O)c1onc(CSc2ccc(C(C)C)cc2)c1C(=O)O	Gal4-VP16 FLuc 20µM, RORgamma inh inconclusive
N#Cc1c[nH]n2c(NC3CCCC3)c(-c3cccc(Br)c3)nc12	none (no result: Giardia killer, Integrin act MD, Gal4-VP16 FLuc, RORgamma inh)
CC1CCN(c2nc(-c3ccncc3)nc3ccccc23)CC1	Gal4-VP16 FLuc inconclusive, RORgamma inh 11µM
C=CCC(Nc1ccc(OC)cc1)(C(=O)OCC)c1ccccc1 (centres undefined)	none (no result: Giardia killer, Integrin act MD, ERG-DNA inh)
C/C(=N\N=C(/N)SC1CC(=O)N(c2ccccc2)C1=O)c1cccs1 (centres undefined)	RORgamma inh inconclusive (no result: ERG-DNA inh)
COc1ccc(-c2csc(NC(=O)C3CCN(C(=O)c4ccc(F)cc4)CC3)n2)cc1OC	none (no result: Gal4-VP16 FLuc, RORgamma inh)
CSc1ccc(S(=O)(=O)NCC(=O)OCC(=O)NCc2cccs2)cc1[N+](=O)[O-]	none (no result: Gal4-VP16 FLuc, RORgamma inh)
CC(=O)Nc1ccc(Nc2nc(-c3ccccc3)nc3ccccc23)cc1	Gal4-VP16 FLuc 12.6µM
Cc1cc(C(F)(F)F)nc(Nc2nc(C)c3ccccc3n2)n1	Gal4-VP16 FLuc inconclusive, RORgamma inh 6.3µM
O/N=C/c1ccnc(SCc2ccccc2)n1	Gal4-VP16 FLuc 3.55µM, RORgamma inh 0.562µM
O=C(Nc1nc2ccc(F)cc2s1)C1=COCCO1	none (no result: Gal4-VP16 FLuc, RORgamma inh)
CC(C)(C)OC(=O)CNC(=O)c1nc[nH]c1C(=O)N1CCc2ccccc2C1	Gal4-VP16 FLuc inconclusive, RORgamma inh 11µM
C=CCOn1c(-n2nc(C)cc2C)nc2ccccc2c1=O	RORgamma inh inconclusive
COc1ccc(-c2cc(-c3c(O)c(OC)c4occc4c3OC)[nH]n2)cc1	Gal4-VP16 FLuc inconclusive, RORgamma inh inconclusive
CC(C)(C)S(=O)(=O)c1cnc2c(-c3ccc(F)cc3)cnn2c1N	RORgamma inh 4.47µM
Cc1ccc(C)c(OCC(=O)NCCNC(=O)COc2cc(C)ccc2C)c1	none
COCCCNC(=O)CCc1c(C)nc2nc(-c3cc(OC)cc(OC)c3)nn2c1C	none (no result: Giardia killer, Integrin act MD, Gal4-VP16 FLuc, RORgamma inh)
CN1CCN(C(=S)Nc2ccc(Oc3ccccc3)cc2)CC1	RORgamma inh 11µM
CCCN1CCN(C(=O)CS(=O)(=O)Cc2nc(-c3cccc(OC)c3)oc2C)CC1	none
CC(C)(C)c1cc(C(=O)NNc2cc(C(F)(F)F)ccc2Cl)n(Cc2ccccc2)n1	Gal4-VP16 FLuc 8.9µM, RORgamma inh inconclusive
Oc1cccc2ccc[n+](CC(O)Cn3c4ccccc4c4ccccc43)c12 (centres undefined)	Gal4-VP16 FLuc 22.4µM
C#CCCCC(=O)Nc1ccccc1	none (no result: Giardia killer, Integrin act MD, ERG-DNA inh)
COc1cc(/C=C/C(=O)N2CCCCC2=O)cc(OC)c1OC	Gal4-VP16 FLuc 7.94µM, RORgamma inh 7.08µM (no result: Giardia killer, Integrin act MD, ERG-DNA inh)
C/C(=N\NC(N)=S)C1(C)CCCCC1	Gal4-VP16 FLuc 8.91µM, RORgamma inh 3.55µM
Cc1cc(C(=O)COC(=O)c2cc(O)c3ccccc3c2O)c(C)n1CC1CCCO1 (centres undefined)	RORgamma inh 16µM
COc1ccc(CNC(=O)c2ccc(-c3ccccc3)cc2)cc1	none
CSc1nc2oc3c(c2c2nncn12)CC(C)(C)SC3	Gal4-VP16 FLuc 13µM
Cc1ccc2nc(NCCO)nc(-c3ccccc3)c2c1	none
COc1cc(C(=O)Oc2ccccc2/C=N/NC(=O)c2ccc(Cl)cc2)cc(OC)c1OC	Gal4-VP16 FLuc 11µM, RORgamma inh 6.3µM
CC(C)c1ccc(S(=O)(=O)/N=C2/C=C(Sc3ncn[nH]3)C(=O)c3ccccc32)cc1	RORgamma inh inconclusive
O=C(Cc1ccccc1[N+](=O)[O-])NCCCc1ccccc1	RORgamma inh 0.22µM
O=C(CN1CCCCC1)Nc1nc(-c2ccc(Cl)cc2)cs1	none
CCOC(=O)N(C)c1ccc(C(O)(C(F)(F)F)C(F)(F)F)cc1	none
O=C(CCl)N1CCCC1c1ccc2c(c1)OCCO2 (centres undefined)	Gal4-VP16 FLuc inconclusive, RORgamma inh 4.47µM
CC(/C=C/c1ccccc1)=N\NC(=O)c1ccc(Br)cc1	Gal4-VP16 FLuc 0.891µM, RORgamma inh 0.501µM
Cc1cc(C)nc(-n2nc(C)cc2NC(=O)CNCc2ccccc2)n1	Gal4-VP16 FLuc inconclusive, RORgamma inh 5.6µM
Cc1ccc(NC(=O)CSc2nnc(NC(=O)c3ccc(S(=O)(=O)N4CCOCC4)cc3)s2)cc1	Gal4-VP16 FLuc 31.6µM
